The test system of experiment [1] is HCC1937. Put plainly: relative cell viability, compound + erastin, vs DMSO (fraction of DMSO control); higher = less growth inhibition. Conditions: 72 h.
The subject of experiment [2] is MDA-MB-231. The experiment is described as above. Particulars: 72 h.

Molecules are shown by their SMILES.
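Note: viability read by CCK-8 kit in 96-well plates, part of a combination screen pairing lipid-metabolism-targeting compounds with erastin.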

With `CCOC(=O)c1c(NC(=O)CN2CCN(C(=O)c3ccco3)CC2)sc2c1CCC2` + CCOc1ccccc1-n1c(C(C)N2CCN(C(=O)COc3ccc(Cl)cc3)CC2)nc2ccccc2c1=O [erastin], the relative cell viability in experiment [1] is 0.647; in experiment [2], 0.839.

With `CCC(C)(Oc1ccc(C2(c3ccc(OC(C)(CC)C(=O)O)cc3)CCCCC2)cc1)C(=O)O` (centres undefined) [Clinofibrate] + CCOc1ccccc1-n1c(C(C)N2CCN(C(=O)COc3ccc(Cl)cc3)CC2)nc2ccccc2c1=O [erastin], the results for the relative cell viability in experiment [1] and in experiment [2] were 0.544 and 0.325, respectively.

On to `CC(C)(Oc1ccc(C2CC2(Cl)Cl)cc1)C(=O)O` (centres undefined) [Ciprofibrate] + CCOc1ccccc1-n1c(C(C)N2CCN(C(=O)COc3ccc(Cl)cc3)CC2)nc2ccccc2c1=O [erastin], for which the relative cell viability in experiment [1] was 0.848; in experiment [2] it was 0.628.

On to `O=C1C=CC[C@@H]2[C@H]3CCCN4CCC[C@@H](CN12)[C@@H]34` [Sophocarpine] + CCOc1ccccc1-n1c(C(C)N2CCN(C(=O)COc3ccc(Cl)cc3)CC2)nc2ccccc2c1=O [erastin], for which the relative cell viability was 0.705 in experiment [1] and 0.856 in experiment [2].

For the molecule `O=S(=O)(Nc1ccc(C(O)(C(F)(F)F)C(F)(F)F)cc1)c1cccs1` + CCOc1ccccc1-n1c(C(C)N2CCN(C(=O)COc3ccc(Cl)cc3)CC2)nc2ccccc2c1=O [erastin], the relative cell viability came to 0.652 in experiment [1] and 0.568 in experiment [2].

On to `C[C@H](CCOc1cccc(CC(=O)O)c1)N(Cc1cccc(C(F)(F)F)c1Cl)CC(c1ccccc1)c1ccccc1` + CCOc1ccccc1-n1c(C(C)N2CCN(C(=O)COc3ccc(Cl)cc3)CC2)nc2ccccc2c1=O [erastin], for which the relative cell viability came to 0.602 in experiment [1] and 0.384 in experiment [2].

Regarding `Nc1ccc(O)c(C(=O)O)c1` [Mesalamine] + CCOc1ccccc1-n1c(C(C)N2CCN(C(=O)COc3ccc(Cl)cc3)CC2)nc2ccccc2c1=O [erastin], the results for the relative cell viability in experiment [1] and in experiment [2] were 0.772 and 0.585, respectively.

In the case of `CN1c2ccccc2C(=O)Nc2cnc(Nc3ccc(N4CCC(O)CC4)cc3)nc21` + CCOc1ccccc1-n1c(C(C)N2CCN(C(=O)COc3ccc(Cl)cc3)CC2)nc2ccccc2c1=O [erastin], the relative cell viability turned out to be 0.205 in experiment [1] and 0.644 in experiment [2].

For `CCN(CC)c1ccc(C=NNC(=O)c2ccncc2)c(O)c1` + CCOc1ccccc1-n1c(C(C)N2CCN(C(=O)COc3ccc(Cl)cc3)CC2)nc2ccccc2c1=O [erastin], the relative cell viability in experiment [1] amounted to 0.254; in experiment [2], 0.677.

Turning to `CC1=C(/C=C/C(C)=C/C=C/C(C)=C/C=C/C=C(C)/C=C/C=C(C)/C=C/C2=C(C)C(=O)[C@@H](O)CC2(C)C)C(C)(C)C[C@H](O)C1=O` [Astaxanthin] + CCOc1ccccc1-n1c(C(C)N2CCN(C(=O)COc3ccc(Cl)cc3)CC2)nc2ccccc2c1=O [erastin], the relative cell viability in experiment [1] turned out to be 0.674; in experiment [2] it was 1.56.

On to `CC(C)[C@H](N=C(NS(=O)(=O)c1ccc(Cl)cc1)N1C[C@H](c2ccccc2)C(c2ccc(Cl)cc2)=N1)C(N)=O` + CCOc1ccccc1-n1c(C(C)N2CCN(C(=O)COc3ccc(Cl)cc3)CC2)nc2ccccc2c1=O [erastin], for which the figures for the relative cell viability in experiment [1] and in experiment [2] were 0.483 and 0.429, respectively.

Take `COc1cccc(-n2c(=O)[nH]c3cc(Cl)n(-c4ccc(-c5cccc(OC)c5O)cc4)c3c2=O)c1` + CCOc1ccccc1-n1c(C(C)N2CCN(C(=O)COc3ccc(Cl)cc3)CC2)nc2ccccc2c1=O [erastin]: the relative cell viability is 0.66 in experiment [1] and 0.852 in experiment [2].

In the case of `CCN(CC)Cc1ccc(C(=O)N(CCc2ccccc2OC)[C@@H]2CCNC2)cc1` + CCOc1ccccc1-n1c(C(C)N2CCN(C(=O)COc3ccc(Cl)cc3)CC2)nc2ccccc2c1=O [erastin], the values for the relative cell viability in experiment [1] and in experiment [2] were 0.872 and 0.726, respectively.

In the case of `OC[C@H]1O[C@@H](Oc2cc(O)cc(/C=C/c3ccc(O)cc3)c2)[C@H](O)[C@@H](O)[C@@H]1O` [Polydatin] + CCOc1ccccc1-n1c(C(C)N2CCN(C(=O)COc3ccc(Cl)cc3)CC2)nc2ccccc2c1=O [erastin], the relative cell viability turned out to be 0.78 in experiment [1] and 0.601 in experiment [2].

In the case of `O=C(Nc1ccccc1)N1CCN(c2nc(-c3ccccc3)ns2)CC1` + CCOc1ccccc1-n1c(C(C)N2CCN(C(=O)COc3ccc(Cl)cc3)CC2)nc2ccccc2c1=O [erastin], the relative cell viability came out at 0.559 in experiment [1] and 0.353 in experiment [2].

Consider `CC1CC(OC(=O)C(O)c2ccccc2)CC(C)(C)C1` (centres undefined) [Cyclandelate] + CCOc1ccccc1-n1c(C(C)N2CCN(C(=O)COc3ccc(Cl)cc3)CC2)nc2ccccc2c1=O [erastin], for which the relative cell viability was 0.828 in experiment [1] and 0.606 in experiment [2].

As to `COc1ccc(-c2coc3cc(OC)ccc3c2=O)cc1` [4',7-Dimethoxyisoflavone] + CCOc1ccccc1-n1c(C(C)N2CCN(C(=O)COc3ccc(Cl)cc3)CC2)nc2ccccc2c1=O [erastin], the relative cell viability in experiment [1] was 0.313; in experiment [2], 0.427.

For the origin of these results see the supplement of paper PMC9492666.
